“And” between values parts separate entries of the source, which are not always exact repeats. Equal entries are not always repeated. ± gives the standard deviation of the averaged measurements.
These molecules were tested on TDF (assay: cell number relative to DMSO (% of DMSO); higher = more cells (less growth inhibition / toxicity)). Settings: concentration: 10 µM; 24 h.
How it was run: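 H1.0 nuclear intensity or cell number is expressed as percent of the plate control, with the median of replicates taken. HCC1569 and TDF cells were treated with compounds at 10 µM for 24 h at 37 °C, in triplicate, then fixed and immunostained for H1.0 with DAPI as a nuclear stain. HCC1569 values were smoothed to correct for positional effects.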
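Note: TDF denotes transformed human dermal fibroblasts of mesenchymal origin.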

**Q.** CNC1C(OC2OC(CO)C(N)C(O)C2O)OC2CC(N)C(OC3C(N)CC(N)C(O)C3O)OC2C1O (stereo not given) [Apramycin] was tested. Which cell number did it give?
**A.** 96.3

**Q.** Which cell number does the source give for NC(=O)c1ccc(-c2nc(-c3ccc4c(c3)OCCO4)c(-c3ccccn3)[nH]2)cc1 here?
**A.** 108

**Q.** With N#Cc1c(N(CC(=O)[O-])CC(=O)[O-])sc(C(=O)[O-])c1CC(=O)[O-].[Sr+2].[Sr+2] as the molecule, how does the cell number read?
**A.** 109

**Q.** For N#Cc1ccc(N2N=C3c4ccc(C(=O)O)cc4CCC3C2C2CCCC2)cc1Cl (stereo not given), which cell number is on record?
**A.** 110

**Q.** Which cell number does the source give for Cl.Cl.Cl.Cl.NCCCNCCCCNCCCN [Spermine tetrahydrochloride] here?
**A.** 104

**Q.** How did the cell number turn out when CCCC(=O)O[C@]1(C(=O)CO)CC[C@H]2[C@@H]3CCC4=CC(=O)CC[C@]4(C)[C@H]3[C@@H](O)C[C@@]21C [(11beta)-11,21-dihydroxy-3,20-dioxopregn-4-en-17-yl butyrate] was run?
**A.** 106

**Q.** Which cell number does the source give for CCOC(=O)CNC(=O)[C@@H]1CCCN1C(=O)Cc1ccccc1 here?
**A.** 109

**Q.** For CCCCCC(O)C=CC1C(O)CC(O)C1CC=CCCCC(=O)O (racemic), which cell number is on record?
**A.** 105

**Q.** With COc1c(C)c2c(c(O)c1CC=C(C)CCC(=O)O)C(=O)OC2 [Mycophenolic Acid] as the molecule, how does the cell number read?
**A.** 63.3 ± 4.9

**Q.** For CC(C)(C)C(=O)OCOC(=O)[C@@H]1N2C(=O)[C@@H](/N=C/N3CCCCCC3)[C@H]2SC1(C)C, which cell number is on record?
**A.** 93.4

**Q.** NCCCCC(NC(CCc1ccccc1)C(=O)O)C(=O)N1CCCC1C(=O)O (stereo not given) [Lisinopril] was tested. Which cell number did it give?
**A.** 99.8

**Q.** How did the cell number turn out when CCCCCCCCCCCCCCCC(=O)NC(CN1CCOCC1)C(O)c1ccccc1 (racemic) was run?
**A.** 94.8

**Q.** For CSCC[C@@H](C=O)NC(=O)[C@H](CC(C)C)NC(=O)[C@H](CC(C)C)NC(C)=O, which cell number is on record?
**A.** 95.5

**Q.** With CC(CCc1ccc(O)cc1)NCCc1ccc(O)c(O)c1.Cl (stereo not given) [Dobutamine.HCl] as the molecule, how does the cell number read?
**A.** 111

**Q.** How did the cell number turn out when CC(C)n1cnc2c(NCc3ccccc3)nc(NCCO)nc21 [N9-Isopropylolomoucine] was run?
**A.** 105

**Q.** With CCN(CC)Cc1ccc(C(=O)N(CCc2ccccc2OC)[C@@H]2CCNC2)cc1.Cl.Cl as the molecule, how does the cell number read?
**A.** 95.9

**Q.** With CC(C)(C)c1ccc(C(O)CCCN2CCC(C(O)(c3ccccc3)c3ccccc3)CC2)cc1 (stereo not given) [Terfenadine] as the molecule, how does the cell number read?
**A.** 97.9 ± 12

**Q.** With Cc1cc(C)c(C=C2C(=O)Nc3ccccc32)[nH]1 as the molecule, how does the cell number read?
**A.** 108 and 105

**Q.** For Cl.Nc1nc2ccc(OC(F)(F)F)cc2s1 [Riluzole.HCl], which cell number is on record?
**A.** 89.9

**Q.** With CCOC(=O)C1=CC(OC(CC)CC)C(NC(C)=O)C(N)C1 (stereo not given) [Oseltamivir] as the molecule, how does the cell number read?
**A.** 100

**Q.** Which cell number does the source give for CCCCCCCCCCCCCCCCCCOP(=O)([O-])OC1CC[N+](C)(C)CC1 [1,1-dimethylpiperidinium-4-yl octadecyl phosphate] here?
**A.** 96.6

**Q.** Which cell number does the source give for Cc1cc(=O)oc2cc(O)ccc12 [4-Methylumbelliferone] here?
**A.** 103

**Q.** For CC1CCC(C(C)(C)O)CC2=C1CCC2C (single isomer, unassigned; (-)) [(-)-Guaiol], which cell number is on record?
**A.** 102

**Q.** For C[N+](C)(C)CCO.[Br-] [Choline bromide], which cell number is on record?
**A.** 108

**Q.** For CCCCC=CCCCCCCCC(=O)O [9(Z)-Tetradecenoic acid], which cell number is on record?
**A.** 105

**Q.** Which cell number does the source give for CCCCOc1cc(CC2CNC(=O)N2)ccc1OC (stereo not given) here?
**A.** 110

**Q.** For Cc1cn[nH]c1.Cl [4-Methylpyrazole hydrochloride], which cell number is on record?
**A.** 102

**Q.** With CC(=O)O/N=C1\C(=O)N(Cc2cc(Cl)ccc2Cl)c2ccc(Cl)cc21 as the molecule, how does the cell number read?
**A.** 107

**Q.** Cc1ccc(F)cc1C(=O)Nc1ccc(C(=O)N2Cc3cccn3Cc3ccccc32)c(Cl)c1 was tested. Which cell number did it give?
**A.** 95.3

**Q.** For Cc1c2c(c(O)c3c(O)cccc13)C(=O)OC2C1C(O)C(=O)C(C(N)=O)=C(O)C1N(C)C (racemic), which cell number is on record?
**A.** 93.1

**Q.** How did the cell number turn out when COc1cc(-c2ccc(=O)[nH]n2)ccc1OC(F)F [Zardaverine] was run?
**A.** 107 ± 9.4

**Q.** CC(C)S(=O)(=O)N[C@H]1CCOC[C@@H]1c1ccc(-c2ccc(C#N)s2)cc1 was tested. Which cell number did it give?
**A.** 98.3

**Q.** Which cell number does the source give for N#CC(=Cc1ccc(O)c(O)c1)C(=O)NCCCc1ccccc1 [Tyrphostin AG 555] here?
**A.** 90.7

**Q.** CC(=O)O.CN=C(N)NCCCC(N)C(=O)O [NG-Monomethyl-L-arginine acetate] was tested. Which cell number did it give?
**A.** 102

**Q.** How did the cell number turn out when CCCCCCCCC=CCCCCCCCC(=O)OCC(O)COP(=O)(O)O (stereo not given) [Lysophosphatidic acid] was run?
**A.** 104

**Q.** For C=C1CC23CC1(O)CCC2C12C=CC(O)C(C)(C(=O)O1)C2C3C(=O)O (single isomer, unassigned; (+)) [(+)-Gibberellic acid], which cell number is on record?
**A.** 112

**Q.** For CC(Cc1ccccc1)Nc1ncnc2c1ncn2C1OC(CO)C(O)C1O (stereo not drawn) [R(-)-N6-(2-Phenylisopropyl)adenosine], which cell number is on record?
**A.** 96.5

**Q.** N=c1nc(N2CCCCC2)cc(N)n1O [Minoxidil] was tested. Which cell number did it give?
**A.** 105 ± 3.1

**Q.** With O=C1Cc2c([nH]c3ccc(Br)cc23)-c2ccccc2N1 [Kenpaulone] as the molecule, how does the cell number read?
**A.** 97.7

**Q.** Which cell number does the source give for CCCCCCCCCCCCCC=CC(O)C(N)CO (stereo not given) [Sphingosine] here?
**A.** 101 ± 6.5

Reference: the supplement of paper PMC7156485
